These results are taken from PubChem BioAssay (NCI).

Test systems include SK-MEL-2 melanoma; EKVX NSCLC; SN12C renal; UO-31 renal; TK-10 renal; ACHN renal; CAKI-1 renal; A498 renal; CCRF-CEM leukemia; MOLT-4 leukemia.
What all share (assay): NCI-60 one-dose screen, 48 h (100 = growth as untreated, 0 = no growth, -100 = all killed)
What all share (conditions): 10 µM unless noted

Compounds without any hit were thinned out: in the full panel of roughly 83,000, 20% have a hit.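 Values shown are percent growth following 48 h exposure of cells in 96-well plates to a single concentration of compound; below 10 was considered active.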 Unmarked numbers belong to inactive results. Activity calls are given as the source filed them.

Consider `CCCCNC(=S)Nc1ccc(OCc2nc3ccc(Cl)cc3[nH]2)cc1`, for which the growth in the experiment with SK-MEL-2 melanoma was 7.47% (active); in the experiment on EKVX NSCLC it was 28.9%; in the experiment with SN12C renal, 19.2%; with UO-31 renal it was 5.99% (active); with TK-10 renal it was 36.6%; with ACHN renal it was 5.02% (active). For the same compound, the growth with CAKI-1 renal is 21.6%; with A498 renal it was 90%; with CCRF-CEM leukemia it was 7.96% (active); in the experiment on MOLT-4 leukemia, 9.85% (active).
For `Cc1nn(-c2ccccc2)c2nc(C)n(CC(=O)N/N=C/c3ccccc3O)c(=O)c12`, the growth is 38.1% in the experiment with SK-MEL-2 melanoma; 13% with EKVX NSCLC; 30% in the experiment on SN12C renal; 13.2% with UO-31 renal; 32.8% with TK-10 renal; 14.6% with ACHN renal. The growth in the experiment on CAKI-1 renal was 22.6%; in the experiment with A498 renal, 97%; in the experiment on CCRF-CEM leukemia it was 25.7%; in the experiment on MOLT-4 leukemia, 22.8%.
As to `Cn1cc(-c2cc(N)n3nc(-c4c[nH]c5ccc(Cl)cc45)cc3n2)c2cccnc21`, the growth in the experiment on SK-MEL-2 melanoma was 81%; in the experiment with EKVX NSCLC, -71.9% (active); with SN12C renal, -80% (active); in the experiment on UO-31 renal it was -77.5% (active); in the experiment on TK-10 renal, -85.9% (active); with ACHN renal, -98.8% (active). In addition, the growth in the experiment on CAKI-1 renal was -62.3% (active); in the experiment on A498 renal it was -79.7% (active); with CCRF-CEM leukemia, -34.8% (active); in the experiment with MOLT-4 leukemia, -37.8% (active).
In the case of `CCOc1ccc(-c2cc(-c3cc(C(C)C)c(O)cc3C)nn2-c2ccc(S(N)(=O)=O)cc2)cc1`, the growth with SK-MEL-2 melanoma is 54.5%; in the experiment with EKVX NSCLC, 30.9%; with SN12C renal it was 30.6%; in the experiment on UO-31 renal it was 48.6%; in the experiment on TK-10 renal, 84.2%; in the experiment on ACHN renal, 54.1%. In addition, the growth in the experiment with CAKI-1 renal is 58.7%; in the experiment on A498 renal, 98.3%; with CCRF-CEM leukemia, 11.3%; with MOLT-4 leukemia it was 11.6%.
In the case of `COc1ccc(N=Nc2c(N)nn3c(-c4ccc(OC)c(OC)c4)ccnc23)cc1`, the growth with SK-MEL-2 melanoma was 103%; in the experiment with EKVX NSCLC it was 103%; in the experiment on SN12C renal it was 88.5%; in the experiment on UO-31 renal, 108%; in the experiment with TK-10 renal it was 88.6%; with ACHN renal it was 77.4%. The growth in the experiment on CAKI-1 renal is -60.2% (active); in the experiment with A498 renal it was 95.7%; in the experiment with CCRF-CEM leukemia it was 86.9%; in the experiment on MOLT-4 leukemia it was 100%.
Turning to `S=C(Nc1ccc(OCc2nc3ccc(Cl)cc3[nH]2)cc1)NC1CCCCC1`, the growth is -44.9% (active) in the experiment on SK-MEL-2 melanoma; -7.76% (active) in the experiment on EKVX NSCLC; -80.6% (active) in the experiment with SN12C renal; -7.63% (active) in the experiment with UO-31 renal; -10.8% (active) in the experiment on TK-10 renal; -16% (active) in the experiment on ACHN renal. Further, the growth with CAKI-1 renal was -5.65% (active); in the experiment on A498 renal it was -1.77% (active); in the experiment with CCRF-CEM leukemia, 5.6% (active); in the experiment with MOLT-4 leukemia, 1.31% (active).
As for `Cc1ccc(Nc2nnc(-c3c[nH]c4ccccc34)o2)c(C)c1`, the growth in the experiment on SK-MEL-2 melanoma is 31.4%; with EKVX NSCLC, 21.9%; with SN12C renal it was 18%; in the experiment on UO-31 renal it was 26.4%; in the experiment on TK-10 renal, 45.8%; in the experiment on ACHN renal, 34.3%. For the same compound, the growth with CAKI-1 renal was 33.5%; in the experiment with A498 renal it was 112%; in the experiment on CCRF-CEM leukemia, -0.0547% (active); in the experiment on MOLT-4 leukemia, 0.191% (active).
`O=C(c1ccc(Cl)cc1)C1[C@H](c2ccccc2Cl)[C@@H](c2ccccc2)NC12C(=O)Nc1ccccc12` (stereo not given in full): the growth with SK-MEL-2 melanoma is -85.3% (active); in the experiment with EKVX NSCLC it was 1.03% (active); in the experiment on SN12C renal, -89.1% (active); with UO-31 renal it was 3.34% (active); with TK-10 renal, 12.1%; in the experiment with ACHN renal it was 1.1% (active). The growth in the experiment on CAKI-1 renal is 3.65% (active); in the experiment on A498 renal, -29% (active); in the experiment with CCRF-CEM leukemia, 4.66% (active); with MOLT-4 leukemia, -32.1% (active).
In the case of `Cc1ccc(C(=O)Nc2cc(-n3ccnc3C)cc(C(F)(F)F)c2)cc1C#Cc1cnc2cccnn12`, the growth in the experiment on SK-MEL-2 melanoma was -64.1% (active); in the experiment on EKVX NSCLC, 3.81% (active); with SN12C renal, -8.57% (active); with UO-31 renal, 0.162% (active); in the experiment with TK-10 renal, 11.6%; in the experiment on ACHN renal, -6.55% (active). The growth in the experiment with CAKI-1 renal was -41.4% (active); in the experiment on A498 renal, -18.4% (active); in the experiment with CCRF-CEM leukemia, 5.01% (active); with MOLT-4 leukemia, 4.23% (active).
Regarding `Cc1nn(-c2ccccc2)c2ncn(CC(=O)N/N=C/c3ccccc3O)c(=O)c12`, the growth with SK-MEL-2 melanoma is 55%; with EKVX NSCLC, 13.3%; in the experiment with SN12C renal it was 47.4%; with UO-31 renal, 22.6%; in the experiment with TK-10 renal, 63.4%; in the experiment with ACHN renal, 21.4%. Also, the growth with CAKI-1 renal was 39.1%; with A498 renal, 87.2%; in the experiment on CCRF-CEM leukemia, 23.9%; in the experiment on MOLT-4 leukemia, 9.42% (active).
For the compound `CCN1C(=O)N(CC)C2NNC(Sc3c(C(=O)O)c4ccccc4n(CCC(C)C)c3=O)=NC21` (stereo not given), the growth with SK-MEL-2 melanoma is 22.3%; in the experiment on EKVX NSCLC it was 20.8%; in the experiment on SN12C renal, 16.3%; with UO-31 renal, 28.1%; in the experiment with TK-10 renal it was 62.1%; in the experiment on ACHN renal, 24%. The growth in the experiment with CAKI-1 renal was 38.9%; in the experiment on A498 renal it was 76.4%; with CCRF-CEM leukemia, 7.16% (active); in the experiment on MOLT-4 leukemia it was 3.81% (active).
Consider `Oc1ccc(Cl)c(Nc2nc(SCCN3CCOCC3)nc3c2cnn3CC(Cl)c2ccc(Br)cc2)c1` (stereo not given), for which the growth in the experiment with SK-MEL-2 melanoma is 20.6%; with EKVX NSCLC it was 37%; with SN12C renal, 35%; with UO-31 renal, 14%; in the experiment with TK-10 renal, 36.1%; in the experiment on ACHN renal, 12.9%. Also, the growth is 21.2% in the experiment on CAKI-1 renal, 63.4% in the experiment on A498 renal, 3.42% (active) with CCRF-CEM leukemia and -24% (active) with MOLT-4 leukemia.
For `COc1cc(C2CC(c3ccc(C(F)(F)F)cc3)=Nc3c(N)nc(N)nc3N2)ccc1Oc1nc(Nc2ccc(F)cc2)nc(N(C)C)n1` (stereo not given), the growth in the experiment on SK-MEL-2 melanoma was 59.9%; in the experiment on EKVX NSCLC it was 44.1%; in the experiment with SN12C renal, 50.7%; in the experiment on UO-31 renal, 41.6%; in the experiment with TK-10 renal, 65.4%; with ACHN renal it was 48.3%. The growth in the experiment with CAKI-1 renal was 40.9%; in the experiment on A498 renal, 65.6%; with CCRF-CEM leukemia, 69.4%; in the experiment with MOLT-4 leukemia, 4.31% (active).
